# This is part of a sample that, as a whole, favours compounds with a hit. Of some 83,000 tested, about 20% had one in any assay.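 Step 1: grow cells in 96-well plates. Step 2: add test compound at a single concentration. Step 3: incubate 48 h. Step 4: record percent growth.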 Active and inactive are the calls of the source. Rule for the calls: active = growth percent below 10; inactive = the rest.
# Tested on: NCI-H322M lung
# Experiment: NCI-60 one-dose screen, 48 h (100 = growth as untreated, 0 = no growth, -100 = all killed)
# Settings: 10 µM unless noted
row,Compound,growth
1,COc1cc2c(cc1OC)-c1ccc3cc4c(cc3c1N(CCCN1CCCCC1)C2)OCO4,63.6% (inactive)
2,COc1cc2cc(Oc3ccc(NC(=O)Nc4cc(C(F)(F)F)cc(C(F)(F)F)c4)cc3)c(C)nc2cc1OCCN1CCCCC1,-87.1% (active)
3,CCN(CC)CCOC(=O)Nc1ccccc1Cl,92.7% (inactive)
4,COc1cc(CNC(=O)/C=C/C=C/c2ccc3c(c2)OCO3)ccc1OCc1cn(-c2ccc(Cl)c(Cl)c2)nn1,21.6% (inactive)
5,N#C/C=C(\c1ccc([N+](=O)[O-])cc1)n1nnc2cc(Cl)c(Cl)cc21,46.1% (inactive)
6,CNC(=O)c1c(NC(=O)c2ccc(C(C)(C)C)cc2)sc2c1CCC(=O)C2,35.4% (inactive)
7,CCCCOc1ccc(NC(=O)n2nc(N=NN(C)C)c3ccc(Cl)cc32)cc1,99.4% (inactive)
8,CC[C@@H](C[C@H](CCO)c1ccccc1)c1cc2ccccc2o1,92.9% (inactive)
9,N=c1ccn2c(n1)OC1C(O)C(CO)OC12 (stereo unspecified),63.8% (inactive)
10,Cc1cc(N2CCCCC2)nc(N(CCNc2ccnc3cc(Cl)ccc23)Cc2ccccn2)n1,68.8% (inactive)
11,CCOc1ccc2nc(-c3cccc(OCC(=O)NC(C)C)c3)nc(Nc3ccc(-c4cn[nH]c4)cc3)c2c1,-8.36% (active)
12,C=C1C(=O)O[C@H]2[C@H]1CC/C(Cn1cc(CNCCc3c[nH]c4ccc(Cl)cc34)nn1)=C\CC[C@@]1(C)O[C@@H]21,85.7% (inactive)
13,CS(=O)(=O)c1ccc(-c2nc3cc(Cl)ccc3n2CC(=O)N/N=C/c2ccc(Cl)cc2)cc1,70.4% (inactive)

# Tested on: HOP-62 NSCLC
# Experiment: as above
# Settings: 10 µM unless noted
row,Compound,growth
1,Nc1ccc(CCCCc2ccccc2)c(Cl)c1,105% (inactive)
2,Nc1ccc(S(=O)(=O)Nc2ccsc2-c2nc(-c3ccccc3)no2)cc1,35.8% (inactive)
3,C=C(CNCCc1ccc(O)cc1)[C@@H]1CC[C@]2(COC3CCCCO3)CC[C@]3(C)[C@H](CC[C@@H]4[C@@]5(C)CCC(NCCO)C(C)(C)[C@@H]5CC[C@]43C)[C@@H]12 (stereo partly specified),-89.2% (active)
4,OC(COc1cccc2ccccc12)CN1CCN(c2ccccc2)CC1 (stereo unspecified),90.4% (inactive)
5,Cc1[nH]c(-c2nc3ccccc3[nH]2)c(C)c1C(=O)N1CCc2sccc2C1,98.2% (inactive)
6,CC(C)n1nc(C#Cc2cccc(NC(=O)c3cccc(C(F)(F)F)c3)c2)c2c(N)ncnc21,-37.9% (active)
7,Cc1cc(NS(=O)(=O)c2ccccc2)c(OS(=O)(=O)c2ccccc2)cc1C,105% (inactive)
8,OCCCCc1nccc2c1[nH]c1ccccc12,95.3% (inactive)
9,C=C(C)[C@@H]1CC[C@]2(CNCCO)CC[C@]3(C)[C@H](CC[C@@H]4[C@@]5(C)CCC(N)[C@@](C)(CO)[C@@H]5CC[C@]43C)[C@@H]12 (stereo partly specified),-53.7% (active)
10,OC(c1cccc(OCc2ccccc2)c1)c1nnc(-c2ccccc2)o1 (stereo unspecified),107% (inactive)
11,Cl.[Pt].[c-]1ccccc1-c1ccccn1.c1ccc(P(c2ccccc2)C([PH+](c2ccccc2)c2ccccc2)[PH+](c2ccccc2)c2ccccc2)cc1,25.1% (inactive)
12,COc1cc2c(c(OC)c1OC)C(=O)/C(=C/c1cc(C)c(O)c(C)c1)S2,46.5% (inactive)
13,O=C(Nc1ccccn1)[C@H](O)[C@@H](O)C(=O)N1CCOCC1,104% (inactive)
14,CC(C)(C)N1CC(OC(N)=O)C1,100% (inactive)
15,O=C(NC1CCOCC1)c1ccc2c(c1)CN(c1ncc(Cc3cccc(-n4cccn4)c3)s1)CC2,104% (inactive)
16,CN1C[C@@H](c2ccc(Cl)cc2)[C@]2(NC(=S)N(c3ccc(F)c(Cl)c3)C2=O)[C@@]12C(=O)NC1C=CC(Cl)=C[C@H]12 (stereo partly specified),79.8% (inactive)
17,CCCN1CCN(c2ccc3nc(-c4ccc5nc(-c6ccc(OCC)c(OCC)c6)[nH]c5c4)[nH]c3c2)CC1,-64.9% (active)
18,NC(=S)c1csc(CCNC(=O)c2ccccc2)n1,109% (inactive)
19,CCN(CCO)CC(=O)c1cc(Cl)cc(Cl)c1Cl,94.8% (inactive)
20,C=CC(=O)Nc1cccc(C)c1Nc1cc(-c2cccnc2Cc2c(C)c(OC)cc(OC)c2C)ncn1,-38% (active)
21,N#Cc1c(NC(=O)c2ccccc2I)sc2c1CCCC2,42.2% (inactive)
22,C#CC[C@H](N)C(=O)O,94.4% [20 µM] (inactive)
23,COc1ccc(-n2ncn(CCCCCCn3cnn(-c4ccc(OC)cc4)c3=O)c2=O)cc1,89.5% (inactive)

# From PubChem BioAssay (NCI)
